Peg3 prom inh – Peg3 promoter activity inhibition; 1.7% of 360,000 active; HeLa PEG-Prom luciferase reporter, luminescence, overnight; inhibition, % at 20 µM;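 active = inhibition of at least 50% at 20 µM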
Mdm2 MdmX PPI – inhibitors of human Mdm2/MdmX interaction; 3% of 330,000 active; inhibition, % at 8 µM; O15151+Q00987; SaOS-2 split-luciferase Mdm2/MdmX complementation, luminescence; AID 485346;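 active = inhibition of at least 50% at 8 µM in the primary screen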
CF NFkB block – cystic fibrosis NF-kB activation inhibition; KKLEB NF-kB-GFP reporter, PAF-induced, GFP fluorescence overnight; inhibition, % at 5 µM; 0.86% of 360,000 active; AID 588850;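 active = at least 50% inhibition at 5 µM, scaled per plate between neutral and stimulator controls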;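 note: PAF is a Pseudomonas aeruginosa culture filtrate used as stimulus; plate controls were PAF-stimulated DMSO wells for no effect and unstimulated DMSO wells for full effect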
LGR2 antag – blocks bursicon-induced cAMP signaling via Drosophila LGR2. HEK293 LGR2, CRE-luciferase, bursicon-stimulated, 4 h. inhibition, % at 9.99 µM. 0.35% of 380,000 active;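 active = drop in luminescence signal, shown as inhibition above about 50% in the replicate tests, limit read from the data, passing the limit was not always enough; inconclusive = probably only some replicates passing the limit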;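 note: agonist challenge used bursicon conditioned medium at about half maximal strength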
HSP90 inh – blocks HSP90-mediated luciferase refolding in reticulocyte lysate; Rabbit reticulocyte lysate, luciferase refolding luminescence, 3 h; inhibition, % at 5.6 µM; 0.91% of 290,000 active; AID 1789;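 active = inhibition above the screen-wide mean plus 3 SD, computed separately per campaign, cut at about 16% in these data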;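 note: 0% = DMSO wells and 100% = 60 µM geldanamycin wells; inhibitors lower the luminescence because luciferase stays unfolded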
KKLEB cytotox – counter-screen for CF NF-kB inhibitors: cytotoxicity; AID 602141; activity change (cytotoxicity), % at 5 µM; 0.36% of 360,000 active; KKLEB CF airway cells viability, ATPlite luminescence, overnight; active compounds read low; cells stimulated with P. aeruginosa culture filtrate;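 active = corrected activity change at or below -50% at 5 µM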
Active calls of the source: *. Most compounds without a hit are left out; they make up all but 3.6% or so of the library.

`CC(C)NC(=O)N(C)C[C@@H]1Oc2ccc(NC(=O)Nc3cccc4ccccc34)cc2C(=O)N([C@@H](C)CO)C[C@@H]1C` gave LGR2 antag 9.
For CC(=C/c1ccccc1)/C=N/NC(=O)c1ccccn1 the results were Peg3 prom inh -88, Mdm2 MdmX PPI -30, CF NFkB block 1, LGR2 antag inconclusive, HSP90 inh 17* and KKLEB cytotox -32.
For Cc1ccccc1-c1nc2cc(N)ccc2o1 the results were Peg3 prom inh -286, Mdm2 MdmX PPI -75, CF NFkB block -29, LGR2 antag -72, HSP90 inh 7 and KKLEB cytotox 6.
For O=C(NCCC1=CCCCC1)c1ccc([N+](=O)[O-])cc1 the results were Peg3 prom inh -136, Mdm2 MdmX PPI -118, CF NFkB block -2, LGR2 antag -10, HSP90 inh 13 and KKLEB cytotox 5.
CCN(CC)c1ccc(C(=C2C=CC(=[N+](CC)CC)C=C2)c2ccc(N(CC)CC)cc2)cc1 was read as Peg3 prom inh 106*, CF NFkB block 92* and KKLEB cytotox -101*.
Screening O=C(C[C@@H]1C[C@H]2c3cc(NS(=O)(=O)c4ccccc4)ccc3O[C@H]2[C@H](CO)O1)N1CCCCC1 returned LGR2 antag -17.
COc1ccc(S(=O)(=O)N(C)C[C@@H]2Oc3cc(Br)ccc3S(=O)(=O)N([C@H](C)CO)C[C@@H]2C)cc1 was read as Peg3 prom inh 54*, CF NFkB block -20, LGR2 antag -12 and KKLEB cytotox 9.
`COc1ccc2[nH]c3nc(SCC(=O)NNC(=O)c4ccc(OC)c(OC)c4)nnc3c2c1` gave Peg3 prom inh 6, Mdm2 MdmX PPI 5, CF NFkB block -6, HSP90 inh -6 and KKLEB cytotox 16.
Screening CC(C)(C)OC(=O)N1CCC(NC(=O)c2nc[nH]c2C(=O)NCc2ccccc2)CC1 returned Peg3 prom inh -6, Mdm2 MdmX PPI 22, CF NFkB block -16, LGR2 antag 17 and KKLEB cytotox -2.
COc1ccc(-c2cc(-c3ccc(OC)cc3)c(C#N)c(SC)n2)cc1 was read as Peg3 prom inh 33, Mdm2 MdmX PPI 32, CF NFkB block 50*, HSP90 inh 0 and KKLEB cytotox -26.
CO[C@@H]1CN(C)C(=O)c2ccc(NS(=O)(=O)c3cn(C)cn3)cc2OC[C@@H](C)NC[C@@H]1C was read as LGR2 antag -2.
For C[C@H](CO)N1C[C@H](C)[C@@H](CN(C)S(=O)(=O)c2ccccc2)Oc2c(NC(=O)C3CCOCC3)cccc2C1=O the results were LGR2 antag 10.
`Nc1cc2sc(-c3ccc(C(=O)O)cc3)nc2cc1Cl` gave Peg3 prom inh -21, Mdm2 MdmX PPI -68, CF NFkB block -13, LGR2 antag inconclusive, HSP90 inh 18* and KKLEB cytotox -7.
O=C(NCCN1CCCCC1)[C@@H]1[C@@H](CO)[C@@H]2Cn3c(cccc3=O)[C@H]1N2C(=O)C1CC1 was read as LGR2 antag 8.
`CO[C@@H]1CN(C)C(=O)c2ccc(NS(C)(=O)=O)cc2OC[C@@H](C)N(C(=O)C2CCOCC2)C[C@H]1C` gave LGR2 antag -19.
N/C(=N\OC(=O)c1cc([N+](=O)[O-])ccc1Cl)c1cccnc1 was read as Peg3 prom inh 62*, Mdm2 MdmX PPI 38, CF NFkB block -2, LGR2 antag -1, HSP90 inh -1 and KKLEB cytotox 4.
Screening Cc1cc([N+](=O)[O-])ccc1NC(=O)/C=C/c1cccs1 returned Peg3 prom inh -330, Mdm2 MdmX PPI -41, CF NFkB block -35, LGR2 antag -35, HSP90 inh -2 and KKLEB cytotox 0.
For CCc1n[n+](CC(=O)c2ccccc2)c(N)s1 the results were Peg3 prom inh -28, CF NFkB block -5, LGR2 antag 81*, HSP90 inh 52* and KKLEB cytotox -5.
For CCCCCCCC[n+]1cccc(C(=O)N(CC)CC)c1 the results were Peg3 prom inh 14, Mdm2 MdmX PPI -12, CF NFkB block 7, HSP90 inh 1 and KKLEB cytotox -5.
CCOC(=O)c1sc(NC(=O)Nc2ccccc2Cl)cc1C was read as Peg3 prom inh -185, Mdm2 MdmX PPI -51, CF NFkB block -1, LGR2 antag 15, HSP90 inh -1 and KKLEB cytotox -7.
`CCOc1ccc(N=Cc2c(C)[nH]n(-c3nc4ccccc4[nH]3)c2=O)cc1` gave Peg3 prom inh 32, Mdm2 MdmX PPI 35, CF NFkB block 0, LGR2 antag 63*, HSP90 inh 3 and KKLEB cytotox -6.
Screening O=C1C=CC(=O)N1c1ccc(OC(F)F)cc1 returned Peg3 prom inh 104*, CF NFkB block 10, HSP90 inh 2 and KKLEB cytotox -6.
For O=C(NCCOc1ccc(F)cc1)c1ccccc1SCc1ccccc1 the results were Peg3 prom inh 60*, Mdm2 MdmX PPI -6, CF NFkB block 4, LGR2 antag -7, HSP90 inh -1 and KKLEB cytotox 3.
`COc1ccc(C#Cc2ccc3c(c2)[C@H]2[C@H](CCN2S(=O)(=O)C2=NC(C)C=N2)[C@@H](CO)N3C)cc1` (some centres not stated) gave LGR2 antag 4.
COc1ccc(NC(=O)N(C)C[C@@H]2OCCCC[C@@H](C)Oc3ccc(NC(=O)Nc4ccc(F)cc4)cc3C(=O)N([C@@H](C)CO)C[C@H]2C)cc1 was read as LGR2 antag 11.
CC(C)c1ccccc1NC(=O)Nc1nc(C(N)Cc2ccc(C(F)(F)F)cc2)cs1 (configuration not stated) was read as Peg3 prom inh 108*, CF NFkB block 32, LGR2 antag -30 and KKLEB cytotox -24.
COc1ccc2c3c([nH]c2c1)[C@@H](CO)N(Cc1ccccc1F)CC31CCN(C(=O)C2CCCC2)CC1 was read as LGR2 antag 3.
For Cc1cc(Br)c2c(c1)/C(=C/C(=O)c1cccs1)C(=O)N2 the results were Peg3 prom inh 69*, Mdm2 MdmX PPI 21, CF NFkB block 33, LGR2 antag -7, HSP90 inh 1 and KKLEB cytotox -1.
COc1ccc(-c2cc(C(=O)N3CCCCCC3)c3ccccc3n2)c(OC)c1 was read as Peg3 prom inh 16, Mdm2 MdmX PPI 13, CF NFkB block -1, LGR2 antag -5, HSP90 inh 2 and KKLEB cytotox -18.
`C[C@@H]1CN([C@@H](C)CO)S(=O)(=O)c2ccc(C#CC(C)(C)O)cc2O[C@@H]1CN(C)C(=O)C1CC1` gave LGR2 antag -1.
Screening C[C@H]1CN([C@@H](C)CO)C(=O)c2cccc(NC(=O)Nc3cccc4ccccc34)c2O[C@H]1CN(C)S(=O)(=O)c1ccccc1 returned LGR2 antag 5.

Screens deposited in PubChem BioAssay by several laboratories.
